Assay results taken from PubChem BioAssay AID1984 (Sanford-Burnham Center for Chemical Genomics, 2009).
In all, about 290,000 compounds went through this assay and about 35 (0.01%) were called active. The sample holds actives, similar compounds and a random draw of the others, so the mix is not that of the screen. Unmarked numbers belong to inactive results.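 Rule for the calls: active = EGFP signal decrease of at least 30% at 10 µM or well 3 SD below plate mean, unless failing retest; inactive = the rest, including hits failing retest or dose response.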

molecular target: p/CIP-EGFP fusion (nuclear receptor coactivator 3, mouse) (UniProt Q05BA5); experiment: compounds lowering mouse p/CIP (NCOA3) protein levels – fluorescence, F442A cells, EGFP fusion, primary screen (AID 1984); conditions: 16 h, at 10 µM, hits give high values
Sequence (Q05BA5 1-1403): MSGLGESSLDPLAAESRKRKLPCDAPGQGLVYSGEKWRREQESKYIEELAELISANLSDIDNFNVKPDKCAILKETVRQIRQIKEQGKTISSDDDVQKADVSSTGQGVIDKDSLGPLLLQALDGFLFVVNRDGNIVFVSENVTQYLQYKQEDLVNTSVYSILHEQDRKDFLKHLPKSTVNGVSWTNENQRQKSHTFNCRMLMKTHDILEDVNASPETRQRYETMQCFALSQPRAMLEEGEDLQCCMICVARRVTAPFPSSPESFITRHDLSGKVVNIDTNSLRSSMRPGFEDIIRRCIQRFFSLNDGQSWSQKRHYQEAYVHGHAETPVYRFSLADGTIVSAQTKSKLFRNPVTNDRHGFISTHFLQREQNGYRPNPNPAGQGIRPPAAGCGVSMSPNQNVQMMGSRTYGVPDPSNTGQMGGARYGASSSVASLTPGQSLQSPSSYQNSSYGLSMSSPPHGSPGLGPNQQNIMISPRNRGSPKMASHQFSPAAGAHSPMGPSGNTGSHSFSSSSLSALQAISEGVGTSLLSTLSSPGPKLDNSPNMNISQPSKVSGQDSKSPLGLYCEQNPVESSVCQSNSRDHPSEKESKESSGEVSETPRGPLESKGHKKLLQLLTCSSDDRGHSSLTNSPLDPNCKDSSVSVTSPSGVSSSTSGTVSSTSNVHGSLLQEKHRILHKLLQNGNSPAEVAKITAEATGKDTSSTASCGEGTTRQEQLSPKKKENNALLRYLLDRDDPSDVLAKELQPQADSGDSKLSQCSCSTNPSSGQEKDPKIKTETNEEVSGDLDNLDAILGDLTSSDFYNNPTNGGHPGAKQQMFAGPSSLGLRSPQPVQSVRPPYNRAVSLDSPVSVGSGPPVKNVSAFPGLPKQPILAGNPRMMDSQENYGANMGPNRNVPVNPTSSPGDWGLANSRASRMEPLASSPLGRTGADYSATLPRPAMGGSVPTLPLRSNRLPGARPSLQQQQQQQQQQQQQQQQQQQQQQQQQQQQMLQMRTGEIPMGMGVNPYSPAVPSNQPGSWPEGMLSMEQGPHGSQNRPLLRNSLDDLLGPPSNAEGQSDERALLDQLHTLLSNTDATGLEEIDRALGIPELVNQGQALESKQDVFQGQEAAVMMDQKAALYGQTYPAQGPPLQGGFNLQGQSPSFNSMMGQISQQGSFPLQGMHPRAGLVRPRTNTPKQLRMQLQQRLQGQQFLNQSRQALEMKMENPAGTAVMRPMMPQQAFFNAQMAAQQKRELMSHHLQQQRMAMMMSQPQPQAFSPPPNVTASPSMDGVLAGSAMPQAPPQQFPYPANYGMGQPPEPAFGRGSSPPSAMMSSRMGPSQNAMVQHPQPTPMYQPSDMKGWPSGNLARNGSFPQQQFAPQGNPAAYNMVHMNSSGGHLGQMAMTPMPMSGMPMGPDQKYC

SMILES	decrease of EGFP signal
Cc1ccc(OCC(=O)Nc2ccccc2C(=O)NC2CC2)cc1C	1.1%
CS/C(=C\C(=O)c1ccco1)Nc1ccccc1Cl	-2.4%
NC(=O)C(Cc1ccccc1)NC(=O)C12CC3CC(CC(C3)C1)C2 (stereo unspecified)	-4.8%
CSCC[C@H](NC(=O)N1CCn2c1nc1ccccc12)C(=O)NCc1ccc2c(c1)OCO2	-3.3%
Cc1cccc(N2Cc3ccccc3C2=NC(=O)c2ccc(Cl)nc2)c1	-1.5%
COc1cc(OC)cc(C(=O)NCCCn2ccnc2)c1	1.6%
CC(=O)c1cccc(NC(=O)C2CCN(C(=O)c3ccccc3Cl)CC2)c1	4.2%
O=C(c1ccc(Cl)cc1)N1N=C(c2ccccn2)CC1(O)C(F)(F)F (stereo unspecified)	1.2%
COc1ccccc1N(CC(=O)NC1CCCC1)C(=O)C1(C)CC(=O)N=C2C=CC(C)=CN21 (stereo unspecified)	-13.7%
CCCCn1c(N)c(N(CCOC)C(=O)c2oc3ccc(OC)cc3c2C)c(=O)[nH]c1=O	9.8%
C=CCc1cc(C)ccc1OCCCn1ccnc1	10.1%
Cc1ccccc1N(C(=O)CNC(=O)c1cccs1)C(C(=O)NC1CCCC1)c1ccncc1 (stereo unspecified)	12.1%
COc1ccc(NC(=O)CSc2nc(SC)ns2)c(OC)c1	-9.3%
Cc1nn(-c2ccccc2)c(Cl)c1/C=N/NC(=O)c1nn(C)cc1[N+](=O)[O-]	-5.8%
CN(C)CCN(C(=O)C1CCCCC1)c1nc2cc3c(cc2s1)OCO3	-21.2%
O=C(NCCC1=CCCCC1)c1ccc(Cl)c([N+](=O)[O-])c1	-6.4%
Cc1nc2nc(SCC(=O)Nc3cccc(F)c3)[nH]c2cc1Br	-0.1%
COc1ccccc1NC(=O)CSc1nnc(CNC(=O)c2ccccc2F)o1	-0.3%
CC(C)NC(=O)N1CCN(c2ccncc2S(=O)(=O)N2CCCCC2)CC1	5.9%
COc1ccc(CCNC(=O)CCc2cn(C)c3ccccc23)c(OC)c1	-1.8%
Cc1cc(C)c2nc(N3CCC(C(=O)NCCN4CCOCC4)CC3)sc2c1	-53.2%
COCCCN1C(=O)c2ccc(C(=O)OCC(=O)NCc3ccccc3OC)cc2C1=O	-12.5%
CS(=O)(=O)N1CCN=C1SCc1ccc(F)cc1	10.9%

SMILES	decrease of EGFP signal
O=C(OCC(=O)N1CCN(C(=O)c2ccco2)CC1)c1cccc(O)c1	2.2%
O=C(CNC(=O)c1ccccc1)Oc1ccc([N+](=O)[O-])cc1	-14%
O=C(NCCc1ccccc1)c1ccc2c(c1)N(Cc1ccccc1)CCS2	5.5%
Cc1ccc(C(CNC(=O)Nc2cccc(C)c2)N2CCN(C)CC2)cc1 (stereo unspecified)	-22.3%
CC(=O)N1CCOc2ccc(S(=O)(=O)N3CCC(C(=O)Nc4ccccc4F)CC3)cc21	11.8%
CCc1ccc(OCC(=O)N(Cc2ccccc2)C2CCS(=O)(=O)C2)cc1 (stereo unspecified)	-11.2%
CCOc1ccc(S(=O)(=O)N2CCC(c3ccccc3)CC2)cc1C(=O)O	2.8%
COc1ccc(NS(=O)(=O)c2ccc(N3CCN(CCO)CC3)c([N+](=O)[O-])c2)cc1	-28.7%
CCc1ccc(Oc2coc3cc(O)ccc3c2=O)cc1	-7.6%
Cc1nc(-c2ccc(F)cc2)c(CC(=O)N2CCN(S(=O)(=O)c3ccc(F)cc3)CC2)s1	5.1%
CCOC(=O)c1c(S(=O)(=O)NCC(=O)Nc2ccc(C)cc2)c(C)n(C)c1C	3.3%
Cc1cc(C)cc(OCC(=O)Nc2cc(NC(=O)COc3cc(C)cc(C)c3)cc(C(=O)O)c2)c1	13.4%
O=C(COc1cccc(Cl)c1)NCc1ccccc1	-3.1%
COC(=O)Cn1cnc2scc(-c3ccc(C)c(C)c3)c2c1=O	4.1%
CC1(C)C=C2[C@H]3CC[C@@H]4[C@@]5(C)CCC(=O)C(C)(C)[C@@H]5CC[C@@]4(C)[C@]3(C)CC[C@@]2(C(=O)O)CC1	-6.3%
O=C(NCc1cccc(C(F)(F)F)c1)c1cccc(S(=O)(=O)N2CCN(Cc3ccccc3)CC2)c1	-8.5%
Cc1cc(S(=O)(=O)NC2CCCC2)ccc1-n1cnnn1	-8.5%
CS(=O)(=O)c1ccccc1C(=O)Nc1ccc2sccc2c1	-7.2%
NC(=O)c1cc(S(=O)(=O)N2CCCC2)ccc1OCc1ccc(F)cc1	-4.5%
Cc1ccc(CNC(=O)CSc2nnc3c(n2)[nH]c2ccc(F)cc23)cc1	-14.9%
CCOc1ccc(CN(C)C(=O)c2ccc(=O)[nH]c2)cc1	5.1%
O=C1NC(=O)C(c2ccc(Cl)cc2)N1 (stereo unspecified)	-72.8%
CC(C)(C)OC(=O)NC(Cc1ccccc1)C(=O)NC(CSC1CCCCO1)C(=O)NN (stereo unspecified)	1%

SMILES	decrease of EGFP signal
CCOC(=O)C1CCN(Cc2nnc(-c3cccc(Br)c3)o2)CC1	-16.9%
CCc1cccc(NC(=S)N(CCN(C)C)C2CCN(C(C)C)CC2)c1	2.9%
NC(=O)c1ccc(Nc2ccc3c(c2)CCC3)c([N+](=O)[O-])c1	-5%
O=C(Nc1cccc(-n2cnnn2)c1)c1cccnc1	2.8%
C=C(C)C(=O)O[C@H]1C/C(C)=C\C(=O)/C=C(\C)[C@H](O)[C@@H]2OC(=O)C(=C)[C@@H]21	-31.6%
COC(c1ccccc1)(c1ccccc1)C(Oc1nc(C)cc(C)n1)C(=O)O (stereo unspecified)	0%
O=C(O)CCCCCNc1ncnc2ccc(Br)cc12	-16.6%
CC1CN(S(=O)(=O)c2cccc(C(F)(F)F)c2)CN1C(=O)N1CCOCC1 (stereo unspecified)	-19%
Cn1nccc1C(=O)NC1CCCc2c1cnn2-c1ccc(F)cc1F (stereo unspecified)	-26.2%
COc1ccc(C)cc1Nc1n[n+](-c2ccccc2)c(-c2cccc(Cl)c2Cl)s1	6.4%
COc1cc(C2C(N3C(=O)c4ccccc4C3=O)C(=O)N2c2ccc(C)c(C)c2)cc(OC)c1OC (stereo unspecified)	8.2%
Cc1cc(-c2nnc(SCC(=O)Nc3ccc(S(N)(=O)=O)cc3)n2N)n[nH]1	-53.2%
Cn1c(SCc2ccc(F)cc2)nnc1-c1ccncc1	-10.6%
C=CCNC(=S)NNC(=O)COc1c(Cl)cc(Cl)cc1Cl	-6.1%
Cc1ccc(C(=O)NC2CCN(C(=O)Nc3ccccc3Cl)CC2)cc1	5.4%
COCCNC(=O)CSc1nc2sccc2c(=O)n1-c1ccccc1	-15.6%
O=C(CCCCCn1c(=S)[nH]c2ccsc2c1=O)NC1CCCCC1	1.2%
CCSc1nc(O)c(C(c2cccc(OC)c2)c2c(O)nc(SCC)[nH]c2=O)c(=O)[nH]1	-4%
O=C(O)c1ccccc1C(=O)NC1=NN(c2ccccc2)CC1	13.1%
CN(Cc1ccccc1Cl)C(=O)C1CCC(=O)N(CCc2cccc(F)c2)C1 (stereo unspecified)	-8.9%
Cc1ccc(N(Cc2cc(=O)[nH]c3ccccc23)C(=O)CCl)cc1	-8.8%
CCCN(CCC)S(=O)(=O)c1ccc(C(=O)N2CC3CCC(CC3)C2)cc1	-5.7%
CC(C(=O)N1CCN(c2ccccc2F)CC1)c1ccc([N+](=O)[O-])cc1 (stereo unspecified)	1.2%

SMILES	decrease of EGFP signal
Cc1cccc(-c2nc3ccc(C(=O)NCCN4CCN(C)CC4)cc3nc2-c2cccc(C)c2)c1	-5%
CC(C)(C)C1CCc2c(sc3nc(SCC(N)=O)nc(N)c23)C1 (stereo unspecified)	-4.6%
O=[N+]([O-])c1ccc2oc(-c3cccc(O)c3)nc2c1	7.6%
Cc1c(S(=O)(=O)N2CC(C)CC(C)C2)c(=O)n(C)c(=O)n1C (stereo unspecified)	4.7%
O=C(Nc1ccc(O)cc1)c1ccc(NC(=O)c2ccco2)cc1	-4.6%
N#Cc1ccc(C2N=C(c3ccccc3)NO2)cc1 (stereo unspecified)	-11.6%
Cc1nn(C)c(Cl)c1CN1CCC(Oc2ccc(C(=O)N3CCCC3)cc2)CC1	-12%
COc1cccc(NC(=O)NCCN2CCCCC2)c1	-6.2%
COc1ccc(C(=O)NC(=S)NC2CCCCC2)cc1	-9.4%
CCCN(CCC)c1nc2c(C)cccn2c(=O)c1/C=C1/SC(=S)N(Cc2ccco2)C1=O	-656%
C=CCNC(=O)c1ccc2c3n(nc2c1)-c1ccc(C)cc1CO3	-3.3%
CCCn1c(NC(=O)C23CC4CC(CC(O)(C4)C2)C3)nc2ccccc21	0.5%
COc1ccc(C(=O)C2CCCN(S(=O)(=O)c3cccc(C)c3)C2)c(C)c1 (stereo unspecified)	-15.7%
CCN1N=C(c2ccccc2)CCC1=O	5.6%
COc1ccc(OC)c(CCNC(=O)CCn2ccc3cc(S(=O)(=O)N4CCCC4)ccc32)c1	1%
COCc1ccc(CN2CCC(Oc3ccc(C(=O)NCc4ccccn4)cc3)CC2)o1	-10.7%
Cc1ccc(NC(=O)CSc2nnc(CNC(=O)c3ccccc3F)o2)cc1Cl	-13%
C=CCNC(=O)COC(=O)CNC(=O)c1cc(Cl)cc([N+](=O)[O-])c1	32% (active)
COc1cccc(NC(=O)N2CCCC2C(=O)NC2CCCCC2)c1 (stereo unspecified)	-18.1%
COc1ccc(C(=O)NC(C)CCc2ccccc2)c(OC)c1 (stereo unspecified)	-12.7%
CC(C)(C)c1ccc(C(=O)N2CCN(CCNC(=O)C(=O)Nc3ccc(F)cc3)CC2)cc1	-21.5%
OC(CNC1CCCC1)COc1ccc(F)cc1 (stereo unspecified)	26.4%
